# Screening data: PubChem BioAssay, National Center for Advancing Translational Sciences (NCATS)
# Nrf2 activator: activates Nrf2 signaling | Potency, µM (doses to about 46.1 µM), for the others: at the highest dose activation, most hits filed as activators | 410,000 tested, 0.31% active | AID 624171 | AREc32 ARE-luciferase reporter (MCF7-derived line), luminescence, 24 h; also: % of control where 0% means no effect; nearly all actives have a fitted effect of over 65% in size
#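 Nrf2 activation is followed as ARE-luciferase induction in the AREc32 line after one day of compound treatment; luminescence is read with Steady-Glo.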
# TrxR1 substrate: rat thioredoxin reductase 1 substrate activity; purified TrxR1 substrate turnover, NADPH consumption readout; Potency, µM (series often up to 114 µM), without a hit: at the highest dose activity change, negative = substrate turnover; 390,000 tested, 0.01% active; also: % is scaled to controls: 0 for no effect and ±100 for the full control effect; nearly all actives have a fitted effect of over 50% in size
#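 Rat TrxR1, dispensed at 90 nM, was prereduced with 400 uM NADPH (final) for 5 min at ~22 deg C, then incubated with compound 15 min before 400 uM selenite. A first-read NADPH fluorescence drop versus no-compound background flagged substrates.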
# TrxR1 inh: inhibitors of rat thioredoxin reductase 1 | recombinant rTrxR1, NADPH fluorescence consumption, selenite substrate | Potency, µM (doses to about 114 µM), for the others: at the highest dose activity change, negative = inhibition, most hits filed as inhibitors | AID 588453 | O89049 | 390,000 tested, 1% active; also: % is scaled to controls: 0 for no effect and ±100 for the full control effect; nearly all actives have a fitted effect of over 65% in size
#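 Rat TrxR1 (90 nM in the dispensed reagent) was pre-reduced with 400 uM NADPH for 5 min at room temperature, then incubated with compound for 15 min. After 400 uM selenite was added, NADPH fluorescence (Ex 340/Em 450 nm) was followed for 8 min.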
# Nrf2 inh: blocks Nrf2 signaling. A549 ARE-Fluc reporter, luciferase luminescence, 18-24 h. Potency, µM (titrated, usually from 46 µM), for the others: at the highest dose activity change, negative = inhibition, hits mostly inhibitors. 360,000 tested, 2.1% active; also: % is scaled to controls: 0 for no effect and ±100 for the full control effect; nearly all actives have a fitted effect of over 60% in size
#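 Nrf2 activity is the BugLite luminescence, read 15 min after reagent at room temperature, following CellTiter-Fluor cytotoxicity readout (30 min, 37C). Compound titrations were applied for 18-24 h to 5000 A549 ARE_Fluc cells/well in 5% FBS OPTI-MEM.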
# GALK inh: galactokinase (human) inhibition; P51570; Purified GALK, Kinase-Glo residual ATP luminescence; Potency, µM (top dose mostly 57.5 µM), inactives show at the highest dose activity change, negative = inhibition, usual class: inhibitors; 270,000 tested, 0.007% active; also: % is scaled to controls: 0 for no effect and ±100 for the full control effect
# Target sequence (P51570 whole entry, looked up): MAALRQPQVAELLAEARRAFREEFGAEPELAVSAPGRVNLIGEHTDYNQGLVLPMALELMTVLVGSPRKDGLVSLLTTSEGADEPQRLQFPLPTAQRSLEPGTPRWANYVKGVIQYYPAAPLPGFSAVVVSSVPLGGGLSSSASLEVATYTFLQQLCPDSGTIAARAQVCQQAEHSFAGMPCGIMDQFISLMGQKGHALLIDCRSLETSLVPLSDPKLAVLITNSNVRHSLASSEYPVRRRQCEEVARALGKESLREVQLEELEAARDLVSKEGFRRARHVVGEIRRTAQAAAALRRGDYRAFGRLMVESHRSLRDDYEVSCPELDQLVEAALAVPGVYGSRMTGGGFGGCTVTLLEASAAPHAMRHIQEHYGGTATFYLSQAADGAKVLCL
#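 Human GALK (5 nM) with 35 uM ATP and 100 uM galactose in 20 mM HEPES pH 8.0, 5 mM MgCl2, 60 mM NaCl, 1 mM DTT, 0.01% BSA. After 1 h at room temperature, leftover ATP was read by Kinase-Glo Plus luminescence.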
# A549 viability: A549 cytotoxicity, counter-screen for Nrf2 inhibitors. 390,000 tested, 0.16% active. A549 ARE-Fluc cells, CellTiter-Fluor viability, 18-24 h. Potency, µM (doses to about 46 µM), for inactives: at the highest dose activity change, negative = cytotoxicity, most hits filed as inhibitors. AID 504648; also: % is scaled to controls: 0 for no effect and ±100 for the full control effect
#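 A549 ARE_Fluc cells in 5% FBS OPTI-MEM were exposed to compounds in concentration-response for 18-24 h at 37 deg C. Viability was read by CellTiter-Fluor fluorescence (Ex 405/Em 525) after 30 min, before the luciferase read.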
# The depositor's hits bear a star; ? = inconclusive; . = not tested or not shown; ! = a repeat was not active; [ ] = remark or other dose. Rows were chosen to be rich in hits. Some 3% of all compounds tested hit in one or more screens of this group. Calls follow the shape of the dose curve; as a rule, active = well fitted curve in the direction sought with a large enough effect; inconclusive = small, poorly fitted or top-dose-only effect, or another doubt; inactive = no such curve, though single readings can be large; an effect the other way counts as inactive or inconclusive. Potency is read from the fitted curve at half-maximal effect.
SMILES,Nrf2 activator,TrxR1 substrate,TrxR1 inh,Nrf2 inh,GALK inh,A549 viability
NCCCS(=O)(=O)O,-1%,11%[57.1 µM],11µM*!,12%,.,-6%
COc1cccc(C2C(C(=O)Nc3ccc(Cl)cc3)=C(C)Nc3c(C(=O)Nc4ccccc4)cnn32)c1OC (stereo not given),9%,23%,11%,?,.,0%
N#Cc1ccc(S(=O)(=O)N2CCN(c3nc(-c4cccs4)nc4ccccc34)CC2)cc1,.,18%,16%,-12%,.,-6%
CCOc1ccc(S(=O)(=O)Nc2nc3ccccc3nc2Cl)cc1,2%,-5%,-2%,?,-1%,0%
Cn1cnc([N+](=O)[O-])c1Sc1nc(N)nc2c1ncn2Cc1ccccc1,7%,-8%,6.3µM*,?,.,-14%
CCOc1ccccc1CNC(=O)CN1C(=O)C2CCCCN2c2ccc(C(=O)N(C)C)cc21 (stereo not given),-1%,2%[57.1 µM],7%[57.1 µM],.,.,2%
CN(C(=O)COC(=O)c1c2c(nc3ccccc13)/C(=C/c1cccc([N+](=O)[O-])c1)CCC2)C1CCS(=O)(=O)C1 (stereo not given),3%,-9%,-11%,1%,-2%,-5%
Cc1c(Cl)cccc1NC(=O)c1ccc2c(c1)CCCN2S(C)(=O)=O,1%,-2%,23%,-19%,.,-11%
O=C(NC1CC(=O)N(c2cccc(F)c2)C1)c1cccs1 (stereo not given),0%,-1%[57.1 µM],4%[57.1 µM],.,.,0%
CCOC(=O)[C@H]1[C@H]2COc3ccc(Cl)cc3[C@@H]2N2C(=O)c3ccc(C)cc3NC(=O)[C@@]12C,0%,4%[57.1 µM],1%[57.1 µM],16%,.,-10%
O=C(NCCCCNC(=O)c1cccnc1)c1cccnc1,0%,-3%,2%,-13%,3%,-16%
CN1C(=O)/C(=C\c2ccco2)N=C1c1ccc(Cl)cc1Cl,2%,-2%,9%,7%,-2%,5%
CCCCOc1ccc(Br)cc1/C(C)=N/NC1=NCCN1,5%,3%,14%,?,-2%,12µM*
CCCCNC(=O)CC1N=C2c3ccccc3N=C(SCC(=O)Nc3ccccc3OC)N2C1=O (stereo not given),0%,-1%,5%,18µM*,3%,-23%
O=C1CCC[C@@H]2C[C@@]3(C[C@@H]4CCN1[C@H]24)Nc1ccccc1NC3=NC1CCCCC1,.,-3%,10%,.,.,.
O=C(C1CCCCC1)N1CCN=C1SCc1cccc([N+](=O)[O-])c1,4%,1%[57.1 µM],1%[57.1 µM],21µM*,1%,-2%
Cn1c(=O)n(C)c2cc(NS(=O)(=O)c3ccc(C(C)(C)C)cc3)c(NCc3ccccc3)cc21,19%,48%,-14%,10µM*,.,?
CCOc1cc(NC(=S)NCCCN2CCOCC2)c(OCC)cc1NC(=O)CC(C)C,-1%,1%[57.1 µM],22µM*,-6%,-3%,1%
O=C(Nc1ccc2nc(SCC(=O)N3CCCC3)sc2c1)c1ccc(Br)cc1,3%,8%,19%,-8%,.,0%
Cc1ccc(C)c(N2CCN(C(=O)C(C)n3nc(C)c4sc5ccccc5c4c3=O)CC2)c1 (stereo not given),4%,5%,21%,?,.,-9%
CCOc1ccc(CCNC(=O)c2cc3n(n2)CCCN(Cc2ccc(C)cc2)C3=O)cc1OCC,0%,5%[57.1 µM],12%[57.1 µM],.,.,-1%
N#C/C(=C\c1ccc(-c2cc(Cl)ccc2Cl)o1)C(=O)Nc1ccccc1C(=O)O,4%,6%,13%,5%,.,-1%
COc1ccc(C)cc1NS(=O)(=O)c1ccc(NC(=O)CN(c2cc([N+](=O)[O-])ccc2C)S(C)(=O)=O)cc1,5%,-12%,-2%,?,-1%,-15%
CCCc1ccc(OCC(=O)Nc2sc3c(c2C(=O)OCC)CCC(C(C)(C)C)C3)cc1 (stereo not given),0%,-2%,-4%,4%,.,3%
Cc1cc(NC(=O)CCS(=O)(=O)c2nc(-c3ccccc3)cc(C(F)(F)F)n2)no1,-4%,13%[57.1 µM],18µM*,.,-2%,-2%
SMILES,Nrf2 activator,TrxR1 substrate,TrxR1 inh,Nrf2 inh,GALK inh,A549 viability
COc1ccc(Nc2ncc3c(n2)CCN(Cc2sccc2C)C3)c(OC)c1,1%,4%[57.1 µM],21%[57.1 µM],.,.,1%
O=c1[nH]n(Cc2ccccc2)c(=O)c2ccccc12,5µM*,1%,3%,.,-5%,-3%
O=C(O)CC1=C(O)C(=O)N(c2ccccc2)C1c1ccccc1 (stereo not given),3%,-8%,45µM*,-1%,0%,-3%
CCOC1=C2[C@H](c3ccc(CC)cc3)N(S(=O)(=O)c3ccc(C)cc3)C[C@H]2n2c(=O)n(-c3ccccc3)c(=O)n2C1,0%,.,.,.,.,.
Cc1ccc(NC(=O)C(Cc2c[nH]c3ccccc23)NC(=O)OCC(C)C)cc1 (stereo not given),10%,-14%,-7%,3%,.,-11%
CC(C)(C)n1nnnc1C(c1cccs1)N1CCN(c2ccccc2)CC1 (stereo not given),0%,10%[57.1 µM],19%[57.1 µM],23µM*,0%,?
COc1ccc(S(=O)(=O)N(C)C)cc1NC(=O)C1CCN(c2ncnc3sc(C)c(C)c23)CC1,6%,-2%,11%,12µM*,.,?
Cc1cccc(C)c1NC(=O)N1CCN(c2nc3ccccc3s2)CC1,1%,4%,2%,4.6µM*,0%,-18%
COc1ccc(S(=O)(=O)NCC2CCC(C(=O)NCC(OC)OC)CC2)cc1 (stereo not given),0%,7%,16%,2%,0%,0%
C=C(C)n1c(=O)n(Cc2ccc(C)cc2)c2ccccc21,0%,1%,5%,16µM*,2%,-22%
Cc1ccc(C(=O)NCc2ccco2)cc1Br,?,1%,18µM*,.,0%,12%
CCCSc1nnc2n(-c3ccc(OC)cc3)c(=O)c3c4c(sc3n12)COC(C(C)C)C4 (stereo not given),-1%,0%,10%,-15%,.,2%
Cc1c(O)ccc(/C=N/Nc2nc(-c3cccnc3)nc3ccccc23)c1O,4%,6%,28%,-7%,5%,-8%
COc1ccc(-c2csc(NC(=S)NC(=O)c3ccc4ccccc4c3)n2)cc1OC,-1%,-2%,13%,9.2µM*,-2%,-14%
Cc1cc(C)cc(C(=O)n2nc(C)c(S(=O)(=O)N3CCCCCC3)c2C)c1,0%,-2%[57.1 µM],-1%[57.1 µM],.,.,15%
COc1cccc(C(=O)N2CCC(C(=O)Nc3cccc(Cl)c3)CC2)c1,1%,2%,12%,-1%,.,0%
NC(=O)C1CCN(C2=C(Cl)C(=O)c3ccccc3C2=O)CC1,26%,-15%,1µM*,-12%,?,.
Cc1cc2oc3c(c(=O)c2cc1C)C1(C(=O)N(C)c2ccccc21)N(CCO)C3=O (stereo not given),-1%,0%,9%,-11%,.,2%
Cc1ccc(C)c(N2CCN(C(=O)C3CCN(C(=O)c4cc5sccc5n4C)CC3)CC2)c1,0%,5%,14%,21µM*,.,?
CCCNC(=O)CN1C(=O)c2c(c3ccccc3n2C)C1c1ccc(OC)cc1 (stereo not given),3%,19%,-4%,-7%,.,12%
CN(C)CCNC(=O)c1sc2cccc(F)c2c1Cl,2%,-3%,1%,-7%,-1%,9%
COc1ccc(NC(=O)CSc2nc3sc(C)cc3c(=O)n2C)cc1,0%,-6%,-10%,-8%,2%,-16%
